The text below walks through data of PubChem BioAssay (NCATS).

Structures are written as SMILES. Inconclusive results are not listed. A number with no mark means an inactive call. Activity calls are given as the source filed them. The call rests on the fitted dose curve; in most records, active means well fitted inhibition curve with a large enough effect; inconclusive means small, poorly fitted or top-dose-only effect; inactive means flat fitted curve, though single readings scatter.
On the % scale 0 is the no-effect control and ±100 the full control effect; potency means the concentration at half of the fitted maximal effect.

The test system of the experiment is CRL-7250. Nature of the experiment: Cytotoxic Profiling of Annotated Libraries Using Quantitative High-Throughput Screening (AID 1296008). Further: nearly all actives have a fitted effect of over 60% in size. To be noted: Five cell lines viability, CellTiter-Glo ATP luminescence, 48-72 h; max response: stronger effect = lower value. The procedure, abridged: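 Cytotoxicity was measured as CellTiter-Glo ATP luminescence, read after 10 min at room temperature. Compound treatment of the cells lasted 48 or 72 hr at 37 degrees Celsius in a qHTS format.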
`CC1COC(Nc2ccc3ncnc(Nc4ccc(OCc5nccs5)c(Cl)c4)c3c2)=N1` (stereo not given): the Potency was 9.2 µM (active).
On to `C=C1CC[C@H]2[C@@](C)(CCC(O)[C@@]2(C)CO)[C@@H]1CCC1=CCOC1=O` (stereo not given in full), for which the max response was 0.497%.
Consider `O=C(OC[C@@]1(O)CO[C@@H](O[C@H]2[C@H](Oc3ccc(O)cc3)O[C@H](CO)[C@@H](O)[C@@H]2O)[C@@H]1O)c1ccc(O)cc1`, for which the call was inactive.
For `CC(=O)OC[C@H]1O[C@H](O[C@]2(CO)O[C@H](CO)[C@@H](OC(=O)/C=C/c3ccccc3)[C@@H]2O)[C@H](O)[C@@H](O)[C@@H]1O`, the max response is -26.1%.
Still for that read-out and setting: the same measure for `C/C1=C\C[C@]2(C)C(=O)C(O)=C([C@H](C)CO)[C@H]2C/C=C(\C)[C@@H](O)CC/C(C)=C/CC1`: 3.52%; for `CC(C)C(=O)OC[C@H]1O[C@H](O[C@H]2O[C@H](CO)[C@@H](O)[C@H](O)[C@H]2O)[C@H](O)[C@@H](O)[C@@H]1O`: -1.64%; for `Cc1cc(Cl)ccc1COc1ccnn1-c1cc(C(=O)O)ccn1`: 0.791%.
Same read-out and setting: the same measure for `CC(C)c1ccc2c(c1)C(=O)CC1[C@@](C)(C(=O)O)CCC[C@]21C` (stereo not given in full): 2.88%; for `CC(CO)C1CCC2(C)CC3C(CO)CC(O)C3C(C)(O)C/C=C/12` (stereo not given): -6.97%.
On the same count and under the same terms, the value for `CC(C)NCC(C(=O)N1CCN(c2ncnc3c2C(C)CC3O)CC1)c1ccc(Cl)cc1` (stereo not given) was -1.68%.
Consider `COc1c/c(=C2\C=c3ccccc3=N2)[nH]/c1=C\c1[nH]c(C)cc1C`, for which the Potency was 1.84 µM (active).
`COC(=O)c1ccccc1O[C@@H]1O[C@H](CO)[C@@H](O)[C@H](O)[C@H]1O[C@@H]1O[C@@H](C)[C@H](O)[C@@H](O)[C@H]1O`: the call was inactive.
Regarding `Cn1c(=O)n(-c2ccc(C(C)(C)C#N)cc2)c2c3cc(C#Cc4cccnc4)ccc3ncc21`, the Potency was 0.0224 µM (active).
For the compound `C[C@@H]1O[C@@H](O[C@H]2[C@@H](OC(=O)[C@]34CCC(C)(C)CC3C3=CCC5[C@@]6(C)C[C@H](O)[C@H](O[C@@H]7O[C@H](C(=O)O)[C@@H](O)[C@H](O)[C@H]7O)[C@@](C)(C(=O)O)C6CC[C@@]5(C)[C@]3(C)CC4)OC[C@H](O)[C@@H]2O)[C@H](O)[C@H](O)[C@H]1O[C@@H]1OC[C@@H](O)[C@H](O)[C@H]1O` (stereo not given in full), the max response is -0.804%.
On the same count and under the same terms, the same measure for `CC1(C)CCC[C@]2(C)[C@H]3CC(=O)O[C@]3(C)CC[C@@H]12`: -21.8%.
